# “And” between values parts separate entries of the source, which are not always exact repeats. Equal entries are not always repeated. Structures can show the parent of a compound that is named as a salt. ± gives the standard deviation of the averaged measurements. Whole data set: some 3,100 compounds, median “mean cytoplasmic OPP incorporation (global translation) relative to DMSO” near 100, cut for the lowest 2% near 56. This is one part of a sample in which the lowest values are shown more often than they occur.
# Test system: U2OS
# Assay: mean cytoplasmic OPP incorporation (global translation) relative to DMSO (% of DMSO); higher = more protein synthesis
# Details: 10 µM; 24 h
# Method: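 Primary image-based screen in U2OS cells: compounds at 10 uM for 24 h, then a 1 h o-propargyl-puromycin (OPP) pulse, click labelling, and high-throughput microscopy. Mean cytoplasmic OPP intensity and nuclei count were normalised to DMSO wells within each plate (DMSO = 100) and averaged over triplicate plates.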
row,SMILES,mean cytoplasmic OPP incorporation
1,O=C(O)Cc1nn(Cc2ccc(Br)cc2F)c(=O)c2ccccc12 [Statil],98.2
2,Cc1cc(NC(=O)c2cccc(NC(=O)/C=C/CN(C)C)c2)ccc1Nc1nccc(-c2cccnc2)n1,96.1
3,Cc1ccc(NC(=O)c2ccc(CN3CCN(C)CC3)cc2)cc1Nc1nccc(-c2cccnc2)n1 [Imatinib Mesylate],130
4,COc1ccc(C(=O)NCc2cccnc2)cc1C(=O)NCc1cccnc1 [Picotamide monohydrate],98.8
5,Cc1ccc(NC(=O)c2ccc(CN3CCN(C)CC3)cc2)cc1Nc1nccc(-c2cccnc2)n1 [Imatinib (STI571)],124
6,Nc1ccccc1NC(=O)c1ccc(CNc2nccc(-c3cccnc3)n2)cc1 [Mocetinostat (MGCD0103)],35.5
7,CC(=O)Nc1ccc(C(=O)Nc2ccccc2N)cc1,57.3 ± 33
8,Cc1ccc(NC(=O)c2ccc(CN3CCN(C)CC3)cc2)cc1Nc1nccc(-c2cccnc2)n1 [Imatinib mesylate],121 ± 11
9,"Nc1ccccc1NC(=O)c1ccc(CNC(=O)OCc2cccnc2)cc1 [Entinostat (MS-275, SNDX-275)]",23.5
10,Cc1ccc(NC(=O)c2ccc(CN3CCN(C)CC3)cc2)cc1Nc1nccc(-c2cccnc2)n1 [Imatinib],120
11,O=c1nc2ccccc2c2n1CC(CN1CCN(c3ccccc3)CC1)N2 (stereo not drawn),101
12,O=C(O)c1ccccc1Nc1cccc2c1C(=O)c1cccc(Nc3ccccc3C(=O)O)c1C2=O,113
13,O=C(Cc1ccccc1)Nc1nc2ccc(Cl)cc2c2nc(-c3ccco3)nn12,104
14,CC(C)CC(NC(=O)OCC1c2ccccc2-c2ccccc21)C(=O)O (stereo not drawn),109
15,Brc1ccc(C2CN3CCSC3=N2)cc1 [L-p-Bromotetramisole oxalate],94.5
16,CCOC(=O)C=Cc1ccc(O)c(OC)c1 [Ferulic acid ethylester],103
17,COCC[n+]1c2c(n(Cc3cnccn3)c1C)C(=O)c1ccccc1C2=O,35
18,CC(C)NCC(O)COc1ccccc1-n1cccc1 (stereo not drawn) [Isamoltane hemifumarate],94.6
19,Nc1c(O)cc(O)cc1C=Cc1ccc(O)cc1 [Aminoresveratrol sulfate],100
20,CCC(=O)NC1CCc2cccc(OC)c2C1 (stereo not drawn),101
21,O=S1(=O)c2cccc3cccc(c23)N1CCCN1CCN(c2ccc(F)cc2)CC1 [Fananserin],103
22,CCCOC(=O)c1cc(O)c(O)c(O)c1 [N-Propyl gallate],123
23,CS(=O)(=O)N1CCN(Cc2cc3nc(-c4cccc5[nH]ncc45)nc(N4CCOCC4)c3s2)CC1 [Pictilisib (GDC-0941)],73.8
24,COc1ccc(-c2nc(N3CCOCC3)c3sc(CN(C)c4ncc(C(=O)NO)cn4)cc3n2)cn1,86.6
25,"Cc1c(CN2CCN(C(=O)[C@H](C)O)CC2)sc2c(N3CCOCC3)nc(-c3cnc(N)nc3)nc12 [Apitolisib (GDC-0980, RG7422)]",50.7
26,Cc1cc(Cc2cc(C)cc(C(C)(C)C)c2O)c(O)c(C(C)(C)C)c1,103

row,SMILES,mean cytoplasmic OPP incorporation
1,CC1(C)S[C@@H]2[C@H](NC(=O)Cc3ccccc3)C(=O)N2[C@H]1C(=O)O [Benzylpenicillin sodium],80.8
2,Cc1cc(C(=O)NNCc2ccccc2)no1 [Isocarboxazid],106
3,CC1(C)OC2=C(C(=O)c3ccccc3C2=O)[C@H](NCc2ccccc2)[C@@H]1O,38.9
4,CC1(C)S[C@@H]2[C@H](NC(=O)Cc3ccccc3)C(=O)N2[C@H]1C(=O)O [Benzathine benzylpenicillin],104
5,CC(C)Oc1ccc(-c2c[nH]cc2CN(C)CCN)cc1,100
6,CC(CCCCC(=O)Nc1ccc(C(F)(F)F)cc1)NCCc1cnc[nH]1 (stereo not drawn) [HTMT dimaleate],100
7,CC1(C)Oc2ccc(C#N)cc2[C@H](N2CCCC2=O)[C@H]1O [Cromakalim],98.1
8,"FC(F)(F)c1cc(COC2CCCNC2c2ccccc2)cc(C(F)(F)F)c1 [L-733,060 hydrochloride]",108
9,CCC(C)[C@H](NS(=O)(=O)c1cccc2ccccc12)C(=O)N[C@H](C=O)Cc1c[nH]c2ccccc12 (stereo partly drawn),102
10,COc1ccc2cc3[n+](cc2c1OC)CCc1cc2c(cc1-3)OCO2 [Berberine HCl],106
11,C[n+]1cc2c3c(ccc2c2ccc4cc5c(cc4c21)OCO5)OCO3 [Sanguinarine chloride],42.4
12,O=C1NC(=O)c2c1c(-c1ccccc1)cc1[nH]c3ccc(O)cc3c21,51.8
13,O=c1[nH]c2cc(Cl)ccc2c(O)c1-c1cccc(Oc2ccccc2)c1,103
14,CS(=O)(=O)CCNCc1nc(-c2ccc3ncnc(Nc4ccc(OCc5cccc(F)c5)c(Cl)c4)c3c2)cs1,102
15,N#Cc1cc2c(OCC(O)CN3CCN(C(c4ccccc4)c4ccccc4)CC3)cccc2[nH]1 (stereo not drawn),107
16,CCN(CC)CCCC(C)Nc1ccnc2cc(Cl)ccc12 (stereo not drawn) [Chloroquine diphosphate],105
17,CCN(CC)CCCC(C)Nc1c2ccc(Cl)cc2nc2ccc(OC)cc12 (stereo not drawn) [Quinacrine dihydrochloride dihydrate],29.5
18,CCN(CCO)CCCC(C)Nc1ccnc2cc(Cl)ccc12 (stereo not drawn) [Hydroxychloroquine sulfate],102
19,CCN(CCO)CCCC(C)Nc1ccnc2cc(Cl)ccc12 (stereo not drawn) [Hydroxychloroquine],93
20,CCN(CC)CCCC(C)Nc1ccnc2cc(Cl)ccc12 (stereo not drawn) [Chloroquine],107
21,O=C(CCCCCCC(=O)NO)NO [Suberoyl bis-hydroxamic acid],88.4
22,C[C@H](CCC(=O)NCC(=O)O)[C@H]1CC[C@H]2[C@@H]3CC[C@@H]4C[C@H](O)CC[C@]4(C)[C@H]3C[C@H](O)[C@]12C [Glycodeoxycholic acid],102
23,CCC(=O)N1CCN(c2ccc(-n3c(=O)ccc4cnc5ccc(-c6cnc7ccccc7c6)cc5c43)cc2C(F)(F)F)CC1 [Torin 1],73
24,Nc1ccc(-c2ccc3ncc4ccc(=O)n(-c5cccc(C(F)(F)F)c5)c4c3c2)cn1 [Torin 2],67.6 ± 3.6
25,COc1ccc(-c2ccc3ncc4c(c3c2)n(-c2ccc(N3CCNCC3)c(C(F)(F)F)c2)c(=O)n4C)cn1,33.4 ± 16
26,CCN(CC)CCNC(=O)c1c(C)[nH]c(/C=C2\C(=O)Nc3ccc(Cl)cc32)c1C,124

row,SMILES,mean cytoplasmic OPP incorporation
1,Cc1nnc(-c2ccc3occ(-c4ccc([S+](C)[O-])cc4)c3c2)o1 (stereo not drawn),105
2,"CCCCC[C@H](O)/C=C/C=C\CCCCCCCC(=O)O [13(S)-Hydroxy-9Z,11E-octadecadienoic acid]",99.3
3,CC(/C=C/C(=O)NO)=C\[C@@H](C)C(=O)c1ccc(N(C)C)cc1 [Trichostatin A],66.2 ± 33
4,CN1CCN(C(=O)c2nc3ccc(Cl)cc3[nH]2)CC1,81.1
5,CN1CCCN(C(=O)c2cccc(-c3ccc(/C=C4/C(=O)Nc5ccc(Cl)cc54)o3)c2)CC1,55.4
6,Cc1[nH]c(/C=C2\C(=O)Nc3ccc(S(=O)(=O)N(C)c4cccc(Cl)c4)cc32)c(C)c1C(=O)N1CCN(C)CC1,88.9
7,NCCCCCc1c[nH]cn1 [Impentamine dihydrobromide],99.3
8,Cc1cc(C)c(S(=O)(=O)Nc2ccccc2C(F)(F)F)c(C)c1,97.3
9,O=C(Nc1ccccc1-c1cn2c(CN3CCNCC3)csc2n1)c1cnc2ccccc2n1,48.8
10,Cc1cc(C(=O)O)sc1C(N)C(=O)O (stereo not drawn),104
11,COC(=O)[C@@H](N)CSC/C=C(\C)CC/C=C(\C)CCC=C(C)C [S-Farnesyl-L-cysteine methyl ester],95.9
12,CSc1ccc(/C=C2/C(C)=C(CC(=O)O)c3cc(F)ccc32)cc1 [Sulindac Sulfide],104
13,NS(=O)(=O)c1ccc(NC(=O)Nc2ccc(F)cc2)cc1,98.7
14,Nc1nc(Nc2ccc(S(N)(=O)=O)cc2)nn1C(=O)c1c(F)cccc1F,50.1
15,COc1ccc(CCN2CCN(CCCc3ccccc3)CC2)cc1OC,111
16,CCN(C(=O)CO)[C@H]1CN(/C(=N\C#N)Nc2cccc(OC(F)F)c2)N=C1c1ccc(Cl)c(Cl)c1,107
17,CCCCCCCCOC(=O)/C=C/c1ccc(O)c(O)c1 [n-Octyl caffeate],88.9
18,NC(N)=NCCC[C@H](NC(=O)[C@@H]1CCCN1C(=O)[C@H](N)Cc1ccccc1)C(=O)CCl,99.7
19,O=C(O)Cc1ccc(OCCNC[C@H](O)c2ccccc2)cc1 [ZD 2079 hydrochloride],103
20,Cc1cc(I)ccc1Nc1c(C(=O)NOCC2CC2)cc(F)c(F)c1F,97.5
21,CC(NC(=O)C(Cc1ccccc1)NC(=O)OCc1ccccc1)C(=O)CF (stereo not drawn),101
22,CCCC[C@@H](C=O)NC(=O)[C@H](CC(C)C)NC(=O)OCc1ccccc1 [Calpeptin],106 ± 7.2
23,CC(C)C[C@@H](C=O)NC(=O)[C@H](CC(C)C)NC(=O)[C@H](CC(C)C)NC(=O)OCc1ccccc1,91.4 and 56.1
24,"C[C@H](CC[C@@H]1OC1(C)C)[C@H]1CC[C@H]2[C@@H]3CC=C4C[C@@H](O)CC[C@]4(C)[C@H]3CC[C@]12C [24(S),25-Epoxycholesterol]",112
25,Cc1ccc(NC(=O)C(C)C)cc1C1CCN(Cc2ccc(Oc3ccc(F)c(F)c3)cc2)CC1,108
26,CC[C@H](C)[C@H](N)C1=N[C@H](C(=O)N[C@@H](CC(C)C)C(=O)N[C@H](CCC(=O)[O-])C(=O)N[C@H](C(=O)N[C@H]2CCCCNC(=O)[C@H](CC(N)=O)NC(=O)[C@@H](CC(=O)[O-])NC(=O)[C@H](Cc3cnc[nH]3)NC(=O)[C@@H](Cc3ccccc3)NC(=O)[C@H]([C@@H](C)CC)NC(=O)[C@@H](CCCN)NC2=O)[C@@H](C)CC)CS1.[Zn+2] [Bacitracin zinc],107
